Experiment [1] can be described thus: antimalarial activity against Dd2 strain (AID 2302;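 active means growth inhibition above 50% at the single 2 µM test dose, taken to imply half-maximal potency below 2 µM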;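 further: 0% = DMSO untreated growth and 100% = chloroquine plus artemisinin killed control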). Particulars: P. falciparum Dd2 in RBCs, LDH growth readout, 72 h; at 2 µM; active compounds read high.
A short description of experiment [2]: human hepatoma cell viability loss – ATP luminescence, cytotoxicity control for P. falciparum antimalarial project, primary screen (AID 2303;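 active means inhibition above 50%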;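 further: 0% = DMSO wells and 100% = digitonin-killed cells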). Particulars: HepG2 viability, 24-48 h, at 10 µM, active compounds read high.
The target in experiment [3] is L-lactate dehydrogenase (Plasmodium falciparum (isolate CDC / Honduras)) (UniProt Q27743). Put plainly: PfLDH activity inhibition – cell lysate, 3D7 strain, counter-screen for P. falciparum growth inhibition project (AID 2304).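 Further: 0% = vehicle and 100% = reference inhibitor.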 As to conditions: P. falciparum 3D7 crude extract, LDH APAD/NBT absorbance; at 2 µM; active compounds read high.
L-lactate dehydrogenase (Plasmodium falciparum (isolate CDC / Honduras)), sequence (Q27743 whole entry, looked up): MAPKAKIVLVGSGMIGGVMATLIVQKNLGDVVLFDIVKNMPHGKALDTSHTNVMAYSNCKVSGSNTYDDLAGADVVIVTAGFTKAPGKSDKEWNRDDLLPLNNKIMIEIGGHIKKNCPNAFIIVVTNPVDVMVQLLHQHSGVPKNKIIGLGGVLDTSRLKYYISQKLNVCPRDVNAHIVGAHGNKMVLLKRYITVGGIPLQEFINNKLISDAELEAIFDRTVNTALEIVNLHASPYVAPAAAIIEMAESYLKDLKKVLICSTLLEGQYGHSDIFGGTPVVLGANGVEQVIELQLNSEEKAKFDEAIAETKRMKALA
Experiment [4] is described as follows: inhibition of 3D7 malaria parasite growth – strain 3D7 (AID 2306).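 Further: 0% = DMSO wells and 100% = chloroquine plus artemisinin control wells.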 Particulars: P. falciparum 3D7 erythrocytic growth, LDH absorbance, 72 h; at 2 µM; active compounds read high.
The target in experiment [5] is Calcium-dependent protein kinase 1 (Plasmodium falciparum (isolate 3D7)) (UniProt P62344). Put plainly: PfCDPK1 kinase inhibitors, biochemical, TCAMS library (AID 1159585; cut-off not given, nearly all actives have IC50 up to about 0.98 µM;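 further: inhibitors leave more ATP so luminescence rises with inhibition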). As to conditions: recombinant PfCDPK1, Kinase-Glo ATP depletion luminescence.
Calcium-dependent protein kinase 1 (Plasmodium falciparum (isolate 3D7)), sequence (P62344 whole entry, looked up): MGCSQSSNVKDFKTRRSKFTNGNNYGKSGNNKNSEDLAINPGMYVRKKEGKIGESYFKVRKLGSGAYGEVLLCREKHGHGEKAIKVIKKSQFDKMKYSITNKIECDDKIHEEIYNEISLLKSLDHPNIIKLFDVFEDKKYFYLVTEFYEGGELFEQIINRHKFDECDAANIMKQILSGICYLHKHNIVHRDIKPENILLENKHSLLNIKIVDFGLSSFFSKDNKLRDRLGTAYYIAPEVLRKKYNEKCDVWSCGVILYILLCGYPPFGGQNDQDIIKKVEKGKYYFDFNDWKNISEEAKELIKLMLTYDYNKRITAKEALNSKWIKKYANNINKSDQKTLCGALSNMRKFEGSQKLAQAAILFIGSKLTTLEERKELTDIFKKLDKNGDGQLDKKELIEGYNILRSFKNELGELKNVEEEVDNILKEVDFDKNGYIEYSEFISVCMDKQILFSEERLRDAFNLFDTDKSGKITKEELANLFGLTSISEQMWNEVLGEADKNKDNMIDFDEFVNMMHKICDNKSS
In experiment [6] the target is Plasmodium falciparum protein kinase 6 (PK6, PF3D7_1337100) (UniProt Q8IDW1). As to the kind of experiment: PfPK6 kinase inhibitors, biochemical, TCAMS library (AID 1159586). As to conditions: recombinant PfPK6, Kinase-Glo ATP depletion luminescence.
Plasmodium falciparum protein kinase 6 (PK6, PF3D7_1337100), sequence (Q8IDW1 1-305): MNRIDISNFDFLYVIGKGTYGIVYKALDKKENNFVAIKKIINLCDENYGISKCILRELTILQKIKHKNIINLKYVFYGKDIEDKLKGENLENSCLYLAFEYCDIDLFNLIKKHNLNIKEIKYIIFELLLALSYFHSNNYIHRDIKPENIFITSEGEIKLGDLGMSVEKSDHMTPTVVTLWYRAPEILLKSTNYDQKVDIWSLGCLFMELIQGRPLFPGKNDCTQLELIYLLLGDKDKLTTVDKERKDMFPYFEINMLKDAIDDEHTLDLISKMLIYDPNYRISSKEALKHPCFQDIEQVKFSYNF
The target in experiment [7] is Protein kinase 7 (PK7), Plasmodium falciparum 3D7 (PF3D7_0213400) (UniProt Q7YTF7). Put plainly: inhibition of Plasmodium PK7 catalytic activity – biochemical, TCAMS antimalarial set, Kinase-Glo luminescence (AID 1159587). Particulars: recombinant PfPK7, Kinase-Glo ATP depletion luminescence.
Protein kinase 7 (PK7), Plasmodium falciparum 3D7 (PF3D7_0213400), sequence (Q7YTF7 1-343): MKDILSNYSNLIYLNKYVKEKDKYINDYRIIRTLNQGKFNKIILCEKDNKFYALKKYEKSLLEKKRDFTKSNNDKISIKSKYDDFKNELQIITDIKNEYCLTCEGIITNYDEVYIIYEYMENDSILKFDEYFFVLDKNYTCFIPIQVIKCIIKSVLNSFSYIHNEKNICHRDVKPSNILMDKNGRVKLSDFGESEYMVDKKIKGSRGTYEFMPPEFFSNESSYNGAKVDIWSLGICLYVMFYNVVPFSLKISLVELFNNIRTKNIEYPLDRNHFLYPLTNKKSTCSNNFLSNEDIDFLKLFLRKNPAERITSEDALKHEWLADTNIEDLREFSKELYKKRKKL
For experiment [8], the target named is Calcium-dependent protein kinase 4 (Plasmodium falciparum (isolate 3D7)) (UniProt Q8IBS5). As to the kind of experiment: PfCDPK4 kinase inhibitors, biochemical, TCAMS library (AID 1159588; cut-off not given, nearly all actives have IC50 up to about 0.91 µM). As to conditions: recombinant PfCDPK4, Kinase-Glo ATP depletion luminescence.
Calcium-dependent protein kinase 4 (Plasmodium falciparum (isolate 3D7)), sequence (Q8IBS5 whole entry, looked up): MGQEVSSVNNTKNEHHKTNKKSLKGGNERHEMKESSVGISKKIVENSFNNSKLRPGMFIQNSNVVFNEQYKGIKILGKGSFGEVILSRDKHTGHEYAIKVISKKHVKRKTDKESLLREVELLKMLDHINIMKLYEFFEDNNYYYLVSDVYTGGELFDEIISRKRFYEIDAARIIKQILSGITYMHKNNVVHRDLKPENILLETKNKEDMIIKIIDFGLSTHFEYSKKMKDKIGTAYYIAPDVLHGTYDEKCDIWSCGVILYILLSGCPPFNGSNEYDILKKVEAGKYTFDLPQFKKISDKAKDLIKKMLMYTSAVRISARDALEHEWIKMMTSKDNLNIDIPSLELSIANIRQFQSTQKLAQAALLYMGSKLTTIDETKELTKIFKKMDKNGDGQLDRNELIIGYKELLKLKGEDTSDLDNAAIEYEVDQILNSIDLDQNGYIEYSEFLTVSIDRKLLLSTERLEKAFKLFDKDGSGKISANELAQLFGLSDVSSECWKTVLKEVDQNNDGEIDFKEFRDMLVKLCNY

A number with no mark means an inactive call. For some of these results: Entries with a potency or affinity are not part of this list. The source made the active and inactive calls. Unless noted, how the calls were made is not given here.

Take `CN1CCN(c2ccc(CNc3ccc4ncc(-c5ccc(OC(F)(F)F)cc5)n4n3)cc2)CC1`: the values for the growth inhibition in experiment [1] and in experiment [4] were 87% (active) and 94% (active), respectively. For the same compound, the inhibition in experiment [2] is 13%; in experiment [3], 0%. The result in experiment [5], in experiment [6], in experiment [7] and in experiment [8] was inactive.
Regarding `CC(=O)c1ccc(-c2ccccc2)s1`, the growth inhibition in experiment [1] was 2%; in experiment [4], 92% (active). The inhibition in experiment [2] was -2%; in experiment [3], 8%. Further, the result in experiment [5], in experiment [6], in experiment [7] and in experiment [8] was inactive.
As for `O=C(NCc1ccc(Cl)cc1)c1ccc(CN2CCCN(Cc3cccc(O)c3)CC2)cc1`, the growth inhibition in experiment [1] was 12%; in experiment [4] it was 82% (active). For the same compound, the values for the inhibition in experiment [2] and in experiment [3] were 25% and -5%, respectively. Further, the outcome in experiment [5], in experiment [6], in experiment [7] and in experiment [8] was inactive.
Consider `Cc1cc(N[C@@H](Cc2ccccc2)C(=O)NCc2cccs2)nc(NCC2CCCCC2)n1`, for which the growth inhibition in experiment [1] was 92% (active); in experiment [4], 100% (active). Moreover, the figures for the inhibition in experiment [2] and in experiment [3] were -5% and 0%, respectively. For the same compound, the result in experiment [5], in experiment [6], in experiment [7] and in experiment [8] was inactive.
Regarding `Fc1ccccc1C=NNc1ccnc2ccc(C(F)(F)F)cc12`, the growth inhibition in experiment [1] was 61% (active); in experiment [4], 100% (active). The inhibition in experiment [2] was 5%; in experiment [3], 3%. Further, the result in experiment [5], in experiment [6], in experiment [7] and in experiment [8] was inactive.
As for `Cc1ccc(N2C(N)=NC(N)=NC2(C)C)cc1`, the growth inhibition in experiment [1] was 20%; in experiment [4] it was 96% (active). Besides, the inhibition is 43% in experiment [2] and 0% in experiment [3]. For the same compound, the result in experiment [5], in experiment [6], in experiment [7] and in experiment [8] was inactive.
For `Fc1ccc2nc(-c3cccc(-c4ccc(CN5CCC(CCN6CCCCC6)CC5)cc4)c3)[nH]c2c1`, the growth inhibition is 100% (active) in experiment [1] and 101% (active) in experiment [4]. Also, the figures for the inhibition in experiment [2] and in experiment [3] were 91% (active) and -2%, respectively. For the same compound, the result in experiment [5], in experiment [6], in experiment [7] and in experiment [8] was inactive.
For `COc1ccc(Br)cc1/C=C/C(=O)Nc1ccc2c(c1)CCCN(C)C2`, the growth inhibition in experiment [1] was 10%; in experiment [4], 84% (active). In addition, the inhibition in experiment [2] is 8%; in experiment [3] it was 1%. Moreover, the result in experiment [5], in experiment [6], in experiment [7] and in experiment [8] was inactive.
Turning to `COc1cccc(-c2cccc(NC(=O)C3CCN(Cc4ccc(O)cc4)CC3)c2)c1`, the growth inhibition in experiment [1] and in experiment [4] was 97% (active) throughout. Besides, the inhibition in experiment [2] is 9%; in experiment [3], 0%. Also, the outcome in experiment [5], in experiment [6], in experiment [7] and in experiment [8] was inactive.
For `Cc1cc(N2CCCC2)nc(Nc2ccc(NC(=O)c3ccccc3F)cc2)n1`, the growth inhibition was 44% in experiment [1] and 98% (active) in experiment [4]. The inhibition is 36% in experiment [2] and -3% in experiment [3]. Besides, the outcome in experiment [5], in experiment [6], in experiment [7] and in experiment [8] was inactive.
`CCC(C)NS(=O)(=O)c1ccc2nc(Nc3cccc(SC)c3)n(C(C)C(C)C)c2c1` (stereo not given): the growth inhibition was 70% (active) in experiment [1] and 94% (active) in experiment [4]. The inhibition in experiment [2] was -1%; in experiment [3], 2%. The outcome in experiment [5], in experiment [6], in experiment [7] and in experiment [8] was inactive.
With `COc1ccc(CNCc2ccsc2)cc1-c1ccc(S(=O)(=O)NCCN2CCCC2)c(C)c1`, the growth inhibition in experiment [1] is 43%; in experiment [4], 85% (active). The inhibition in experiment [2] was 49%; in experiment [3], -1%. Besides, the outcome in experiment [5], in experiment [6], in experiment [7] and in experiment [8] was inactive.
`Cc1cc(NN=Cc2cccc(F)c2)c2ccc(F)cc2n1`: the growth inhibition was 99% (active) in experiment [1] and 101% (active) in experiment [4]. Besides, the inhibition in experiment [2] is 2%; in experiment [3], -2%. Also, the result in experiment [5], in experiment [6], in experiment [7] and in experiment [8] was inactive.
With `CCOC(=O)CCc1cc(F)c(F)c(OC[C@H](O)CNC(C)(C)C(O)c2ccc3ccccc3c2)c1` (stereo not given in full), the results for the growth inhibition in experiment [1] and in experiment [4] were 92% (active) and 99% (active), respectively. The inhibition was 12% in experiment [2] and -4% in experiment [3]. For the same compound, the result in experiment [5], in experiment [6], in experiment [7] and in experiment [8] was inactive.
As for `COc1ccccc1CCNC(=O)c1cnc(N2CCN(c3ccncc3)CC2)c(Cl)c1`, the growth inhibition was 54% (active) in experiment [1] and 98% (active) in experiment [4]. Moreover, the figures for the inhibition in experiment [2] and in experiment [3] were 30% and 4%, respectively. The result in experiment [5], in experiment [6], in experiment [7] and in experiment [8] was inactive.
As for `O=C(Nc1ccc(C2=NC3CCCCC3N2)cc1)Nc1ccc(C2=NC3CCCCC3N2)cc1` (stereo not given), the growth inhibition in experiment [1] is 76% (active); in experiment [4], 88% (active). The inhibition is 7% in experiment [2] and 0% in experiment [3]. Besides, the result in experiment [5], in experiment [6], in experiment [7] and in experiment [8] was inactive.
Consider `CC1(C)N=C(N)N=C(N)N1OCc1cccs1`, for which the growth inhibition is -1% in experiment [1] and 93% (active) in experiment [4]. For the same compound, the values for the inhibition in experiment [2] and in experiment [3] were 60% (active) and -4%, respectively. The result in experiment [5], in experiment [6], in experiment [7] and in experiment [8] was inactive.
Consider `COc1c(C2CCN(CCCCNC(=O)c3cc(-c4ccc(Cl)cc4)oc3C)CC2)ccc2c1CCCC2`, for which the growth inhibition is 27% in experiment [1] and 97% (active) in experiment [4]. Moreover, the inhibition in experiment [2] was 93% (active); in experiment [3], 2%. Besides, the outcome in experiment [5], in experiment [6], in experiment [7] and in experiment [8] was inactive.
In the case of `CCc1ccc(CN(CCCOc2cccc(CC(=O)NCc3cnc[nH]3)c2)Cc2ccc(-n3ccnc3)cc2)cc1`, the growth inhibition is 28% in experiment [1] and 99% (active) in experiment [4]. Also, the figures for the inhibition in experiment [2] and in experiment [3] were 1% and -2%, respectively. In addition, the result in experiment [5], in experiment [6], in experiment [7] and in experiment [8] was inactive.
As for `Fc1cc(Cl)ccc1Nc1ccnc2cc(-c3ccc(CN4CCCCC4)o3)ccc12`, the growth inhibition is 99% (active) in experiment [1] and 100% (active) in experiment [4]. In addition, the inhibition is 16% in experiment [2] and -1% in experiment [3]. Moreover, the result in experiment [5], in experiment [6], in experiment [7] and in experiment [8] was inactive.

The values above are taken from PubChem BioAssay.
